One assay has as its system TYK2(JH2domain-pseudokinase).
By Kd is commonly meant the equilibrium constant for the complex coming apart. Higher therefore signals weaker binding. As for `Cc1csc(-c2nc(Nc3ccncc3)c3ccccc3n2)n1` [GW869640], the Kd amounted to 530 nM.

The compound `COc1ccc2nc(-c3cccc(C)n3)nc(Nc3ccncc3)c2c1` [GSK204919] had an equilibrium dissociation constant (Kd) of 2000 nM.

Compound `Nc1ncnc2[nH]c(-c3ccccc3)nc12` [AH5015] yielded a Kd of 96 nM.

In the next assay the test system is ULK3.
With `COc1ccccc1-c1ccc2c(NC(=O)C3CC3)n[nH]c2n1` [SB-711239], the Kd was > 10000 nM.

The compound `COc1cc(Nc2nccc(N3CCC(NC(=O)Nc4cc(C)ccc4C)C3)n2)cc(OC)c1OC` (stereo not shown) [GSK1379762] displayed a Kd of 4300 nM.

Consider `COc1ccc(CNC(=O)NC2CCN(c3ccnc(Nc4cc(OC)c(OC)c(OC)c4)n3)C2)cc1` (stereo not shown) [GSK1379748], for which binding was put at a Kd of 550 nM.

The subject of a further assay is T1, VPS34.
T1 construct: gene PIK3C3
`CS(=O)(=O)c1ccc(-c2c(-c3ncn[nH]3)sc(N3CCOCC3)c2C#N)cc1` returned a Kd of 110 nM. That is a sub-micromolar value.

As for `O=c1cc(N2CCOCC2)nc2n(Cc3cccc(Cl)c3Cl)ccn12` [GSK2286295], the Kd stood at 2.1 nM.

The compound `Cc1nnc(-c2ccc3occ(-c4ccc(S(C)=O)cc4)c3c2)[nH]1` (stereo not shown) registered a Kd of 62 nM.

With `Cc1cccc(-c2nc(-c3ccc(S(C)(=O)=O)cc3)sc2-c2ccnc(NCCc3ccccc3)c2)c1`, the Kd was determined as 8400 nM.

In the case of `Cc1c(Cn2ccn3c(=O)cc(N4CCOCC4)nc23)cccc1C(F)(F)F` [GSK2289044], the Kd stood at 64 nM. Compared with the last compound, the Kd is about 130-fold lower.

A further assay has as its system T2, YSK4.
T2 construct: gene MAP3K19
In turn, `O=C(Nc1n[nH]c2nc(-c3nccs3)c(Br)cc12)C1CC1` [SB-742251] returned a Kd of 210 nM.

In the case of `Cc1cc(-c2ccc3c(c2)CC[C@@H](N[C@@H](C)c2ccccc2)C3)cnc1N.Cl` [GW412617], the Kd stood at 2400 nM.

`Cn1ccc2ncnc(Oc3ccc(NC(=O)Nc4ccccc4)cc3)c21` returned a Kd of 170 nM.

`Cc1ccc(NC(=O)Nc2cccc(Cl)c2)cc1-c1ccc(C(=O)Nc2ccncc2)cc1` [GSK1398468] came in with a Kd of 61 nM.

`NC(=O)c1nnc2ccccc2c1N` registered a Kd of 300 nM.

`Nc1ncnc2[nH]c(-c3ccccc3)nc12` [AH5015] displayed a Kd of 270 nM.

`O=C(Nc1ccccc1)Nc1cccc(Oc2ccc3nccn3n2)c1` had a Kd of 270 nM.

Take `O=C(O)COc1ncnc2cc(-c3ccc4[nH]ncc4c3)sc12`: binding was characterised by a dissociation constant (Kd) of 20 nM.
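Note: kd values determined as follow-up on hits from a single-replicate KINOMEscan panel screen.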
